# Results published in PubChem BioAssay (Tox21).
# Results filed as inconclusive are left out. Where a call stands in place of a potency, no number is given. Activity calls are given as the source filed them. Unless noted, calls follow the shape of the full dose curve.
# Columns and labels:
# [1] = target: Acetylcholinesterase (Homo sapiens) (UniProt P22303); assay: Acetylcholinesterase (AChE) small molecule antagonists: enzyme-based qHTS assay (AID 1347397); conditions: Potency: AChE enzyme activity inhibition; outcome: AChE enzyme activity inhibition; also: nearly all actives have a fitted effect of over 55% in size
# Chain of Acetylcholinesterase (Homo sapiens) (P22303 whole entry, looked up): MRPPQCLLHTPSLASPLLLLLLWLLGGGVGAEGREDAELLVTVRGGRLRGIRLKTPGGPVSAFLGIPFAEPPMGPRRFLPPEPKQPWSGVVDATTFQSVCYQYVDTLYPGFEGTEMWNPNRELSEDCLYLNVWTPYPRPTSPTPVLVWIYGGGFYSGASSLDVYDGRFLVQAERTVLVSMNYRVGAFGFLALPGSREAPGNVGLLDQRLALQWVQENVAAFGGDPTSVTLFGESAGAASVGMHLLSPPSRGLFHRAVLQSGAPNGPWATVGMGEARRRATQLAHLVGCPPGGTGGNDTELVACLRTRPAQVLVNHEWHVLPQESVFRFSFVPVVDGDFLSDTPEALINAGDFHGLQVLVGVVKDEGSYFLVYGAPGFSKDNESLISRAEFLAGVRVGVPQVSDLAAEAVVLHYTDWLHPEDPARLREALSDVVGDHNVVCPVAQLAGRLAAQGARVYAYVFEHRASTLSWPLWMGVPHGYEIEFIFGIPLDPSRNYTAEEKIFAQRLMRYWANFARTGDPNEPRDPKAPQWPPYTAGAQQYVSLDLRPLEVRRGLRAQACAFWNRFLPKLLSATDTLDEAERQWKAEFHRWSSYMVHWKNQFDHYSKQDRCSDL
# Procedure, shortened: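 Compound or DMSO vehicle was pin-transferred onto recombinant human AChE (50 mU/mL as dispensed) and left 30 min at room temperature. Acetylthiocholine with DTNB then started the reaction, read colorimetrically 10 min later.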
# [2] = target: Acetylcholinesterase (Homo sapiens) (UniProt P22303); assay: Acetylcholinesterase (AChE) small molecule antagonists: enzyme-based qHTS assay with human liver microsomes (AID 1347399); conditions: Potency: qHTS inhibition; outcome: qHTS inhibition; also: nearly all actives have a fitted effect of over 60% in size
# Procedure, shortened: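 Recombinant human AChE (50 mU/mL in the enzyme mix) and human liver microsomes (0.25 mg/mL final) were preincubated with compound and NADPH (0.25 mg/mL final) for 30 min at 37 C. Acetylthiocholine/DTNB was then added; thiocholine was read colorimetrically after 10 min at room temperature.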
# [3] = target: Acetylcholinesterase (Homo sapiens) (UniProt P22303); assay: Acetylcholinesterase (AChE) small molecule antagonists: fluorescence cell-based qHTS assay (AID 1347398); conditions: Potency: AChE activity; outcome: AChE activity; also: nearly all actives have a fitted effect of over 50% in size
# Procedure, shortened: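 Using neuroblastoma SH-SY5Y cells as the enzyme source, test chemicals are preincubated 30 min at 37 C; AChE-driven acetylthiocholine cleavage is then quantified by thiocholine-dependent Thiolite Green fluorescence after 40 min at room temperature.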
# [4] = target: Glucocorticoid receptor (Homo sapiens) (UniProt P04150); assay: qHTS assay to identify small molecule antagonists of the glucocorticoid receptor (GR) signaling pathway (AID 720692; active = well fitted inhibition curve with a large enough effect in the signal ratio in the repeat runs, not every such curve was filed as active; the % refers to the signal ratio)
# Chain of Glucocorticoid receptor (Homo sapiens) (P04150 whole entry, looked up): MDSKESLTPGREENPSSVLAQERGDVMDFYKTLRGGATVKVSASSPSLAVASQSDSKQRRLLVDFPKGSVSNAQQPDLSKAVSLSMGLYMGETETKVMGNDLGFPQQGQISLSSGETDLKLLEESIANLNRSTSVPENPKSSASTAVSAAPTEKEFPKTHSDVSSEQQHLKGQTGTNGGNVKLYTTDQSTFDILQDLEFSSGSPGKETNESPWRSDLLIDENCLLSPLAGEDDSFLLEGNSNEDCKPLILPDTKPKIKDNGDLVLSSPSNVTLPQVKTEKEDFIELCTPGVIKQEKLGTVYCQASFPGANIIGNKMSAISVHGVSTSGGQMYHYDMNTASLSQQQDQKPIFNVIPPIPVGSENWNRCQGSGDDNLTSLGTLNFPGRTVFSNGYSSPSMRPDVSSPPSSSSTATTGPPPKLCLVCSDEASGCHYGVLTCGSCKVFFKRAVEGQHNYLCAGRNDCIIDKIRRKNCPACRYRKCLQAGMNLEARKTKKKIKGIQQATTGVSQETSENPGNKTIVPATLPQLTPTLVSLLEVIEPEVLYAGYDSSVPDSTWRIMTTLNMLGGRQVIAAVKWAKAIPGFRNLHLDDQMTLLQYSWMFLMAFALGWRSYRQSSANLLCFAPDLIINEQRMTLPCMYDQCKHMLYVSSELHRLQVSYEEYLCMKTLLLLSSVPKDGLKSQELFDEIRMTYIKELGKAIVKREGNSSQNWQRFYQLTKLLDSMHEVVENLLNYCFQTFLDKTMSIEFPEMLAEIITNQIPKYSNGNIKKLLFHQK
# Procedure, shortened: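 GRE-bla HeLa line, dex-stimulated (5 nM final). Compound exposure 18 h, 37 C. Beta-lactamase FRET read after 2 h RT substrate.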
# Aromatase (Homo sapiens) = Aromatase (Homo sapiens) (UniProt P11511); assay: qHTS assay to identify aromatase inhibitors (AID 743083; active = well fitted inhibition curve with a large enough effect in the repeat runs; also: series mostly up to about 70 µM; nearly all actives have a fitted effect of over 55% in size)
# Chain of Aromatase (Homo sapiens) (P11511 whole entry, looked up): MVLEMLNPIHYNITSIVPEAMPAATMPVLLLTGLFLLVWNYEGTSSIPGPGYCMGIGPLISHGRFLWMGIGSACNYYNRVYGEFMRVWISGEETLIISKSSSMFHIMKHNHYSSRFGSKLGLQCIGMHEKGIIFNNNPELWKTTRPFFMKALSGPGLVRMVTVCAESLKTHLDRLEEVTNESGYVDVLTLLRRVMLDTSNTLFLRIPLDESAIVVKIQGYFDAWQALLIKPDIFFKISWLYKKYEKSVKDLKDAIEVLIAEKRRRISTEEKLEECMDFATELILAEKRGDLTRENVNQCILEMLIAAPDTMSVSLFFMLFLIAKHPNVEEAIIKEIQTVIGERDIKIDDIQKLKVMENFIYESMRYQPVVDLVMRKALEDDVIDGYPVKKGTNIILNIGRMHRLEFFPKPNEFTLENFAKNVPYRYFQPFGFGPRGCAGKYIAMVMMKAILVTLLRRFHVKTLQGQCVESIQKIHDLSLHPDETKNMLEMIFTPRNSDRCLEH
compound,measurement,setting,value
COc1ccc(-n2nc(C(F)F)cc2-c2ccc(S(C)=O)cc2)cc1 (stereo not drawn),Potency,[1],inactive
same,Potency,[2],inactive
CO/N=C1\CN(c2nc3c(cc2F)c(=O)c(C(=O)O)cn3C2CC2)CC1CN (stereo not drawn),outcome,[1],inactive
same,outcome,[2],inactive
O=C(O)c1cccc(N(Cc2cccnc2)c2ccc(OC(F)F)c(OC(F)F)c2)c1,Potency,[1],inactive
same,Potency,[2],inactive
Cc1cccc(O)c1N,Potency,[1],inactive
same,Potency,[3],inactive
same,Potency,[2],inactive
CCCCN(CCCC)CCCOC(=O)c1ccc(N)cc1,Potency,[1],inactive
same,Potency,[2],inactive
COc1ccc2cc1Oc1ccc(cc1)C[C@H]1c3c(cc4c(c3Oc3cc5c(cc3OC)CCN(C)[C@@H]5C2)OCO4)CCN1C,Potency,[1],inactive
same,Potency,[2],inactive
COc1cc2c(Nc3ccc(Br)cc3F)ncnc2cc1OCC1CCN(C)CC1,Potency,[1],inactive
same,Potency,[2],inactive
O=C1CC2(CCCC2)CC(=O)N1CCCCN1CCN(c2ncccn2)CC1,Potency,[1],inactive
same,Potency,[2],inactive
Cc1nc2n(c(=O)c1CCN1CCC(c3noc4cc(F)ccc34)CC1)CCCC2,Potency,[1],inactive
same,Potency,[2],inactive
CN(C)CC[C@@H](c1ccc(Br)cc1)c1ccccn1,Potency,[1],inactive
same,Potency,[2],inactive
S=c1[nH]c2ccccc2s1,Potency,[1],inactive
same,Potency,[3],inactive
same,Potency,[2],inactive
O=C(OCC(O)CO)c1ccccc1Nc1ccnc2cc(Cl)ccc12 (stereo not drawn),Potency,[1],inactive
same,Potency,[2],inactive
Cc1ccc(C(=O)C(C)CN2CCCCC2)cc1 (stereo not drawn),Potency,[1],inactive
same,Potency,[2],inactive
C[n+]1ccn(Cc2ccccc2)c1,Potency,[1],inactive
same,Potency,[2],inactive
CC(CO)(CO)[N+](=O)[O-],Potency,[4],inactive
same,Potency,Aromatase (Homo sapiens),inactive
same,Potency,[1],inactive
same,Potency,[3],inactive
same,Potency,[2],inactive
CC(C)C[C@@H]1[C@H](c2ccccc2)OC(=O)N1CCCN1CCCCCC1,Potency,[1],inactive
same,Potency,[2],inactive
COc1ccccc1N=Nc1c(S(=O)(=O)O)cc2cc(S(=O)(=O)O)cc(NC(C)=O)c2c1O,Potency,[1],inactive
same,Potency,[2],inactive
CN(CCOc1ccc(NS(C)(=O)=O)cc1)CCc1ccc(NS(C)(=O)=O)cc1,Potency,[1],inactive
same,Potency,[2],inactive
Cc1ccc2c(c1)CCCN2,Potency,[1],inactive
same,Potency,[2],inactive
CN1C(=O)c2ccc([N+](=O)[O-])cc2C1=O,Potency,[1],inactive
same,Potency,[2],inactive
CCNc1nc(NC(C)CC)nc(OC)n1 (stereo not drawn),Potency,[1],inactive
same,Potency,[2],inactive
C1CCC(C(CC2CCCCN2)C2CCCCC2)CC1 (stereo not drawn),Potency,[1],inactive
same,Potency,[2],inactive
O=C1NC2CCCCN2C12CCN(CCCN1c3ccccc3CCc3ccc(Cl)cc31)CC2 (stereo not drawn),Potency,[1],inactive
same,Potency,[2],inactive
COc1ccnc2c1CCCCC2S(=O)c1nc2ccccc2[nH]1 (stereo not drawn),Potency,[1],inactive
same,Potency,[2],inactive
COc1cc(NC(C)CCCN)c2ncccc2c1 (stereo not drawn),Potency,[1],inactive
same,Potency,[2],inactive
CCCOc1ccc2c(c1)CC[C@@H]1[C@@H]2CC[C@]2(C)C(OC)CC[C@@H]12 (stereo partly drawn),Potency,[1],inactive
same,Potency,[2],inactive
NC(N)=N/N=C/c1c(Cl)cccc1Cl,Potency,[1],inactive
same,Potency,[2],inactive
NC(=O)C(c1ccccc1)(c1ccccc1)[C@@H]1CCN(CCc2ccc3c(c2)CCO3)C1,Potency,[1],inactive
same,Potency,[2],inactive
C/C=C1/C(=O)C[C@H]2[C@@H]3CCC4=CC(=O)CC[C@]4(C)[C@H]3CC[C@]12C,Potency,[1],inactive
same,Potency,[2],inactive
